Assay results as given in PubChem BioAssay.
Several values for one entry are separate records, joined by “and”; a condition that tells them apart may be missing. Equal entries are not always repeated. Records with an inconclusive call do not appear. Activity calls are given as the source filed them.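 The calls were made as follows, unless noted: active = superoxide response below 65% of plate, a cut near 3 SD across the whole screen; inactive = the rest.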

Columns and labels:
[1] = rapamycin-like changes in RPL19A-GFP expression – cell-based, S. cerevisiae, multiplex flow cytometry, primary screen (AID 1862; in the data active = percent of DMSO control GFP below about 86%;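 also: lower values mimic rapamycin by blocking the RPL19A rise seen in DMSO cells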); settings: S. cerevisiae RPL19A-GFP strain, flow cytometry fluorescence, 3 h; at 10 µM; stronger effect = lower value
[2] = TOR pathway GLN3 branch reporter MEP2-GFP changes – S. cerevisiae, multiplex flow cytometry, primary screen (AID 1867;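 active = GFP response, as percent of the DMSO control, above the screen-wide mean plus 3 SD, about 139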;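 also: median GFP channel fluorescence of barcode-gated MEP2-GFP cells measured by flow cytometry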); settings: S. cerevisiae MEP2-GFP strain, 3 h, at 10 µM, stronger effect = higher value, 100% means same as DMSO wells
[3] = TOR pathway RTG branch CIT2 reporter changes – S. cerevisiae, GFP fusion, multiplex flow cytometry, primary screen (AID 1870;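 active = percent response above a set limit, the screen-wide mean plus 3 SD, cut at about 130% in these data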;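 also: barcoded CIT2-GFP strain pooled with four other GFP strains with rapamycin as positive control; median GFP fluorescence per well over plate mean of DMSO wells so 100% = DMSO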); settings: S. cerevisiae CIT2-GFP expression, 3 h, at 10 µM, stronger effect = higher value
[4] = TOR pathway LAP4-GFP level changes – S. cerevisiae, multiplex flow cytometry, primary screen (AID 1873;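 active = GFP signal, as percent of the solvent control, above the screen mean plus 3 SD, about 149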); settings: S. cerevisiae LAP4-GFP expression, 3 h, at 10 µM, stronger effect = higher value
[5] = yeast AGP1-GFP level changes, GLN3 branch – cell-based, multiplex flow cytometry, S. cerevisiae, primary screen (AID 1887;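 active = GFP signal above the screen-wide mean plus 3 SD, that is over about 124.5% of the solvent control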;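 also: AGP1-GFP fusion strain of S. cerevisiae within a five-strain barcoded multiplex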); settings: 3 h, at 10 µM, stronger effect = higher value
[6] = reduced mouse 2C T cell binding to pMHC/ICAM-1 vesicles – MLPCN validation set, flow cytometry, LFA-1/ICAM-1 modulator project, pilot screen (AID 2523;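 active = response below a set limit, under 55% cells CD8-positive and vesicle-bound, and CD8 cells' 90th-percentile brightness under 279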;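 as to vesicle binding response: mean PE anti-B7-1 fluorescence of CD8+ cells relative to row control; 100% = QL9-loaded vesicles with DMSO vehicle in the same plate row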); settings: 2C mouse CD8+ T cells, at 7 µM, stronger effect = lower value; double positive events: measured here: CD8+/vesicle+ event percentage
[7] = biological target: Integrin beta-1 (Homo sapiens) + Integrin alpha-4 (Homo sapiens) (UniProt P13612+P05556); experiment: alpha4beta1 integrin LIBS antibody binding reduction – U937 cells, HUTS-21 mAb, flow cytometry, validation set, VLA-4 allosteric modulator project, pilot screen (AID 2674;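 active = inhibition above 50%, about 3 SD of the validation set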;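 also: antibody binding induced by the VLA-4 ligand LDV present at three times its Kd; 0% = LDV ligand with antibody and no compound and 100% = antibody without LDV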); settings: HUTS-21 LIBS mAb binding, at 6.7 µM, stronger effect = higher value, binding induced by LDV ligand
[8] = calorie-restriction mimetic ROS inhibitors, yeast – validation compound set, pilot screen (AID 2706);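 also: yeast exposed to compound for one week at 30 degrees C before staining; 100% = mean of all compound wells on the same plate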; settings: S. cerevisiae aging, superoxide DHE fluorescence; at 10 µM; stronger effect = lower value
[9] = biological target: Beta-adrenergic receptor kinase 1 (Homo sapiens) (UniProt P25098); experiment: GRK2 binders displacing RNA aptamer, biochemical, validation, human GRK2, bead flow cytometry (AID 488806;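 active = aptamer binding inhibition above 30%, about 3 SD of noise from non-fluorescent compounds; inactive = inhibition at or below 30%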); settings: bead-bound GRK2, FAM-aptamer displacement, at 10 µM, stronger effect = higher value
[10] = biological target: Beta-2 adrenergic receptor (Homo sapiens) (UniProt P07550); experiment: agonist-induced loss of surface beta2AR – cell-based, FAP fluorogen, flow cytometry, validation set, pilot screen (AID 504459;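 active = percent response above 42, roughly 3 SD of non-fluorescent test compounds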;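 also: agonist-driven loss of surface beta2AR via internalization measured by FAP dye flow cytometry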); settings: Am2.2-beta2AR cells, at 10 µM, stronger effect = higher value
[11] = biological target: AP-2 complex subunit beta (Homo sapiens) (UniProt P63010); experiment: beta-arrestin/AP2 interaction blockers – biochemical, validation set, GST-AP2 beads, flow cytometry, pilot screen (AID 504541;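 active = inhibition above 54%, about 3 SD of non-fluorescent compounds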;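 also: AP2 carries R879A mutation and is captured from E. coli lysate; bead-bound FITC arrestin peptide fluorescence measuring arrestin peptide binding to AP2; 0% = DMSO wells and 100% = excess unlabeled arrestin peptide control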); settings: FITC arrestin peptide, at 10 µM, stronger effect = higher value, AP2 beta2 appendage fragment, R879A mutant
[12] = cytosolic pH regulators acting via V-ATPase – S. cerevisiae, pHLuorin, HTS validation (AID 504600; in the data active = response above about 15%;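 also: plate controls were DMSO for no effect and reference compound for full effect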); settings: V-ATPase proton transport, at 10 µM, stronger effect = higher value
[13] = system: anti-desmoglein-3 scFv antibody binding to human DSG3; experiment: blockers of pathogenic pemphigus antibody–desmoglein-3 binding – biochemical, validation compound set, bead-based, flow cytometry, pilot screen (AID 588368;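 active = binding below the plate cutoff, the plate median minus 3 SD, with a reading above zero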;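 also: signal is the median channel fluorescence of bead-bound GFP antibody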); settings: Protein G beads, DSG3-Fc, scFv-GFP binding, at 10 µM, stronger effect = lower value
[14] = Nile Red efflux blockade in pump-expressing yeast – validation compound set, multiplex, phenotypic, pilot screen (AID 588506;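 active = efflux inhibition above 0.42, the validation set average plus 4 SD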;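 also: Nile Red retained in cells so higher fluorescence means more efflux inhibition; 0 = negative control wells and 1 = enniatin B 25 µM full block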); settings: S. cerevisiae pump-expressing triplex, Nile Red efflux flow cytometry; at 10 µM; stronger effect = higher value; the pumps come from Candida albicans
[15] = biological target: ATP-binding cassette sub-family B member 6 (Homo sapiens) (UniProt Q9NP58); experiment: blockers of ABCB6-driven porphyrin uptake – K562-ABCB6 cells, flow cytometry, validation set, pilot screen (AID 588550;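 active = inhibition above the screen-wide mean plus 3 SD, about 51%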;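 also: 0% = DMSO wells and 100% = benzethonium chloride 70 µM positive control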); settings: K562-ABCB6 porphyrin accumulation, 1 h, at 10 µM, stronger effect = higher value
[16] = AML differentiation inducers, ER-HoxA9 marrow cells – cell-based, GFP/MAC1 double positive, flow cytometry, validation set, primary screen (AID 588685;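 active = differentiation response of at least 50%, scaled between solvent and reference control, from cells with both markers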;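 also: compound exposure lasts four days before antibody staining and flow analysis; 0% = DMSO wells and 100% = 5 µM fulvestrant positive control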); settings: stronger effect = higher value, normalized: vehicle 0, fulvestrant 100

Sequence of Beta-2 adrenergic receptor (Homo sapiens) (P07550 whole entry, looked up): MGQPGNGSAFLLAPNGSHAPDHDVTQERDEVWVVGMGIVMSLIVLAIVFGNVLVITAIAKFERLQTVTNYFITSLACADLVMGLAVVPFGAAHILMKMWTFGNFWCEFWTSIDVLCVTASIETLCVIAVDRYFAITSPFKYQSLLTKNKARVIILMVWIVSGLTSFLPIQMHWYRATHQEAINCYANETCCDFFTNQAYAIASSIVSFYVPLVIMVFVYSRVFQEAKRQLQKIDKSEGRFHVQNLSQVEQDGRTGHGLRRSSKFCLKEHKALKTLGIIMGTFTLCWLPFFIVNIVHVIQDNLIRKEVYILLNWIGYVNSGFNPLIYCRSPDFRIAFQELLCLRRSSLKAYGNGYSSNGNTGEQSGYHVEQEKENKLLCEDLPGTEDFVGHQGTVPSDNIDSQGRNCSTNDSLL
Sequence of Integrin beta-1 (Homo sapiens) + Integrin alpha-4 (Homo sapiens) (P05556 whole entry, looked up): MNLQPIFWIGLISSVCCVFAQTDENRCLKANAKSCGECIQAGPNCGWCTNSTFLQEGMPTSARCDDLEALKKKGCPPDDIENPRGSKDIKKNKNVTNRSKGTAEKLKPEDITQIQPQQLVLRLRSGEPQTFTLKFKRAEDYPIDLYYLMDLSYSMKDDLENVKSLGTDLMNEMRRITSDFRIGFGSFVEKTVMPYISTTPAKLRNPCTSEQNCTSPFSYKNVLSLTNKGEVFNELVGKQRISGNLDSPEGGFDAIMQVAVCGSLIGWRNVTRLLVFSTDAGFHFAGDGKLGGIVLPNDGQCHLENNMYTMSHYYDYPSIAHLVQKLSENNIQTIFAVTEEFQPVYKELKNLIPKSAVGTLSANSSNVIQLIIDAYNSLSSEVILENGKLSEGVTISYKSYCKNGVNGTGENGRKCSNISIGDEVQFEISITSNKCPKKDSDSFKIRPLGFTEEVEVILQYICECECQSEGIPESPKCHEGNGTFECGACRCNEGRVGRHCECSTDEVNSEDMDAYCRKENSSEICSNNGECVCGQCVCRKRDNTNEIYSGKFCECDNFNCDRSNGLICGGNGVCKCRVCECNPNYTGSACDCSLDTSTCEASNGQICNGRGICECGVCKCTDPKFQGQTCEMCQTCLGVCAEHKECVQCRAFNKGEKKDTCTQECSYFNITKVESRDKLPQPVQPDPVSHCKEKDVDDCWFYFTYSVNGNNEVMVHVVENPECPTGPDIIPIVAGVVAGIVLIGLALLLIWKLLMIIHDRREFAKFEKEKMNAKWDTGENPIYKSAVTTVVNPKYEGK
Sequence of Integrin beta-1 (Homo sapiens) + Integrin alpha-4 (Homo sapiens) (P13612 whole entry, looked up): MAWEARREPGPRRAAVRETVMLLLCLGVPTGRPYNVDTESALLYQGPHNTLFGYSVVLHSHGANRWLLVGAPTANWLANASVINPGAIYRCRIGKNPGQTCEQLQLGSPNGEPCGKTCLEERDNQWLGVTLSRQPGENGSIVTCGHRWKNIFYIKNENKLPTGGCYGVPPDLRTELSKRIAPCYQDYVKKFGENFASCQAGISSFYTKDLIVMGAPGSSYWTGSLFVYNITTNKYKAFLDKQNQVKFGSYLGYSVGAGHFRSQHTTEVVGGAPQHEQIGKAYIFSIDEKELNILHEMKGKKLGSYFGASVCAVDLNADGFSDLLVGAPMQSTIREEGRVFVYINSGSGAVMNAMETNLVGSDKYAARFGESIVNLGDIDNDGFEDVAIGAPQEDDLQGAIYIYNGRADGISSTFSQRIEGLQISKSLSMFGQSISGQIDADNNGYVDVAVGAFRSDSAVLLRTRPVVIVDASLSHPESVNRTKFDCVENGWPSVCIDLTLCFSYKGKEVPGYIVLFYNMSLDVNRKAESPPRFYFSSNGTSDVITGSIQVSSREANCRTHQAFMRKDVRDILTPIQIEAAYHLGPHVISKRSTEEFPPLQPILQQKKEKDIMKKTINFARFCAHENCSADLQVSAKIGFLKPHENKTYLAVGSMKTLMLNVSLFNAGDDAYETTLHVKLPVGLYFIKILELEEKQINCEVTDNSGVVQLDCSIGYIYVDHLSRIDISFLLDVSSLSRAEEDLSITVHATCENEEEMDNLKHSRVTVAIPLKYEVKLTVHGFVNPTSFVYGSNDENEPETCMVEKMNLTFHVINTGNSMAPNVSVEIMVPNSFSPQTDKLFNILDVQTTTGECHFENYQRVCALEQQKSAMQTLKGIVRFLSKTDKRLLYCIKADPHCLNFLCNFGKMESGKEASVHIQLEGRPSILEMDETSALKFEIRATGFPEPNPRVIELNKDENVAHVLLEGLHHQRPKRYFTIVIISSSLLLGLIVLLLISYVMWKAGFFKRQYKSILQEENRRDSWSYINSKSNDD
Sequence of Beta-adrenergic receptor kinase 1 (Homo sapiens) (P25098 whole entry, looked up): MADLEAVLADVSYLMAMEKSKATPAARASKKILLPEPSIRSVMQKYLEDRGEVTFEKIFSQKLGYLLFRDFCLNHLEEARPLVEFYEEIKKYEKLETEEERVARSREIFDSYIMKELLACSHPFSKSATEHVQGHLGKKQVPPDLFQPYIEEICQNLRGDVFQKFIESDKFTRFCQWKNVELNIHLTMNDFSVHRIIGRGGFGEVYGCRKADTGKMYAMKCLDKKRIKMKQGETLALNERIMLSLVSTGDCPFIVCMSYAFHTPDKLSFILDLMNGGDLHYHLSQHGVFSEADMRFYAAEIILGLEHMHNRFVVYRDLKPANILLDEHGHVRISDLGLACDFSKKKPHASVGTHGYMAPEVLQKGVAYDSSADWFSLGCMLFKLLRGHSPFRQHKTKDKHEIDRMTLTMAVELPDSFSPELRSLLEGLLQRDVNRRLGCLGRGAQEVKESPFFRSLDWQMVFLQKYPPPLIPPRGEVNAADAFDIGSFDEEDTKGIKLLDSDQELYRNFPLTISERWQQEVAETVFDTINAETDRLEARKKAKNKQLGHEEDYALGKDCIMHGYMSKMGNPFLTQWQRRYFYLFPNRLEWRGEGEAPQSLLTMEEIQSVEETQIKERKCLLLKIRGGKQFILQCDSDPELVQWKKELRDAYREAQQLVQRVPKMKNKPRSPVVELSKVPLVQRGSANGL
Sequence of ATP-binding cassette sub-family B member 6 (Homo sapiens) (Q9NP58 whole entry, looked up): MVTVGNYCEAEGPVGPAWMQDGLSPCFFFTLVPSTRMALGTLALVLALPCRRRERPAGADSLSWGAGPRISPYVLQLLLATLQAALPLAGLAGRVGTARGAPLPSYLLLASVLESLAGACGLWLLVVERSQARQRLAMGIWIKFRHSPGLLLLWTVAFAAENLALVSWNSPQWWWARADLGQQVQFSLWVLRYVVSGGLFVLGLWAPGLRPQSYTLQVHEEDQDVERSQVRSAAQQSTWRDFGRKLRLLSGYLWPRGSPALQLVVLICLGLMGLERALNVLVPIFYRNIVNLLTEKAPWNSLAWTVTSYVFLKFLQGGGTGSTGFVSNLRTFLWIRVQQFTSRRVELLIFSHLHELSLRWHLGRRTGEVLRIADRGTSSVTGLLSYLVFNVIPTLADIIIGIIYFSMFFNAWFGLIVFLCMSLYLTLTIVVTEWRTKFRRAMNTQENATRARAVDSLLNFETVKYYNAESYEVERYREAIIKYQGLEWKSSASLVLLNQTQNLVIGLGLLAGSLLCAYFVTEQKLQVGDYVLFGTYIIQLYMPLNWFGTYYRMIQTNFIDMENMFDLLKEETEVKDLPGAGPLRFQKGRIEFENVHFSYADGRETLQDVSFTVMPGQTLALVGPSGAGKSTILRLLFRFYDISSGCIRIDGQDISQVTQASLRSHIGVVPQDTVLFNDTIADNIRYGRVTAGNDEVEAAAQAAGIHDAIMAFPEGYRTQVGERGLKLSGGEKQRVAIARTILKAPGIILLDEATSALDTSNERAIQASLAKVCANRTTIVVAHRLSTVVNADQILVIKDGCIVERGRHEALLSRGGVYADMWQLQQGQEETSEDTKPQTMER
Sequence of AP-2 complex subunit beta (Homo sapiens) (P63010 whole entry, looked up, the tested form may be a part, one chain of several): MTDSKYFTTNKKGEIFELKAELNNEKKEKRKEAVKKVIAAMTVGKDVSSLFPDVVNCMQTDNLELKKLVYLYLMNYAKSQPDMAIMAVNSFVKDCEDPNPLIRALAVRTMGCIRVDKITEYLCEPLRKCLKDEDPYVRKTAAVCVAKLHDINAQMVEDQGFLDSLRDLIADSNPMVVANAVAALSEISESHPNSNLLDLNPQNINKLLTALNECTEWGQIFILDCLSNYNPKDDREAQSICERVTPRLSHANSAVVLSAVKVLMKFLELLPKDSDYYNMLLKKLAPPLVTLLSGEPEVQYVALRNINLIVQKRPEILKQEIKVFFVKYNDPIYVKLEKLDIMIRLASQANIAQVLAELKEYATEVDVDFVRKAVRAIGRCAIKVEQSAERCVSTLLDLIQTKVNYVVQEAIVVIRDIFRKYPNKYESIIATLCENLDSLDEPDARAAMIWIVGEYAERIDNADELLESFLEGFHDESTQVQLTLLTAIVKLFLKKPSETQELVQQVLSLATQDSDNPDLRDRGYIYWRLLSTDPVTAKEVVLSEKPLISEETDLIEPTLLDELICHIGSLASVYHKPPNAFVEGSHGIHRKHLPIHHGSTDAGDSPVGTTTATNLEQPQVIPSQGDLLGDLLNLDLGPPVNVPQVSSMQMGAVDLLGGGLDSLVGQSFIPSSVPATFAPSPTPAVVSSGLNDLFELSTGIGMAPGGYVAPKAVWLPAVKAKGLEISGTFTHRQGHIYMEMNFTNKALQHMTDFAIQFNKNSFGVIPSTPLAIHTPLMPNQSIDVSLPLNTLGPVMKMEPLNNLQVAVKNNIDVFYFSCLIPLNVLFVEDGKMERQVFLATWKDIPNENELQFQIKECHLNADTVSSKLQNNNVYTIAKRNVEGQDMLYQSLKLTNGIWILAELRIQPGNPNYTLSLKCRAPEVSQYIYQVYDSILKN

Cc1ccc2[nH]c3c(=O)n(CCc4cnc[nH]4)cnc3c2c1
inactive: percent of DMSO control GFP [1] 96.4% | GFP response vs DMSO [2] 99.7% | percent response of DMSO control [3] 105% | GFP response vs DMSO [4] 97% | GFP response, % of DMSO [5] 103% | vesicle binding response [6] 172% | inhibition [7] -17.2% | superoxide response (% of plate) [8] 93.1% | aptamer binding inhibition [9] 0% | response [10] -13.6% | inhibition [11] -15.4% | response [12] 1.97% | binding (% of control) [13] 103% | efflux inhibition (fraction of control) [14] -0.58 | inhibition [15] 10% | differentiation response [16] -14.8%
65.2%: double positive events [6]

C=C(C)C(=O)Nc1ccc(NC(C)C)cc1
66%: double positive events [6]
inactive: percent of DMSO control GFP [1] 104% | GFP response vs DMSO [2] 104% | percent response of DMSO control [3] 97.6% | GFP response vs DMSO [4] 106% | GFP response, % of DMSO [5] 101% | vesicle binding response [6] 170% | inhibition [7] 9.63% | superoxide response (% of plate) [8] 96.6% | aptamer binding inhibition [9] 4% | response [10] 0.61% | inhibition [11] 19.3% | response [12] -7.05% | binding (% of control) [13] 95.1% | efflux inhibition (fraction of control) [14] -0.09 | inhibition [15] 0% | differentiation response [16] -8.96%

Fc1ccc(-n2cc(CNCCc3ccccn3)c(-c3ccccc3Cl)n2)cc1
inactive: percent of DMSO control GFP [1] 106% | GFP response vs DMSO [2] 102% | percent response of DMSO control [3] 97.7% | GFP response vs DMSO [4] 106% | GFP response, % of DMSO [5] 107% | vesicle binding response [6] 91.8% | inhibition [7] 15.9% | superoxide response (% of plate) [8] 98.4% | aptamer binding inhibition [9] -3% | response [10] -23.3% | inhibition [11] 1.4% | response [12] -7.11% | binding (% of control) [13] 110% | efflux inhibition (fraction of control) [14] -0.17 | inhibition [15] -2% | differentiation response [16] -7.94%
63.8%: double positive events [6]

CCN(CC)CC#CCOC(=O)C(O)(c1ccccc1)C1CCCCC1 (stereo not drawn)
inactive: percent of DMSO control GFP [1] 91.1% | GFP response vs DMSO [2] 132% | percent response of DMSO control [3] 110% | GFP response vs DMSO [4] 83.1% | GFP response, % of DMSO [5] 91.2% | vesicle binding response [6] 181% | inhibition [7] 10.3% | superoxide response (% of plate) [8] 112% | aptamer binding inhibition [9] 4% | response [10] 14.8% | inhibition [11] -2.84% | response [12] -0.18% | binding (% of control) [13] 104% | efflux inhibition (fraction of control) [14] 0.3 | inhibition [15] 8% | differentiation response [16] -1.64%
62.3%: double positive events [6]

OC12CCCCC1C(c1ccc3c(c1)OCO3)N(Cc1cccc(F)c1)CC2 (stereo not drawn)
61.7%: double positive events [6]
inactive: percent of DMSO control GFP [1] 103% | GFP response vs DMSO [2] 90.9% | percent response of DMSO control [3] 113% | GFP response vs DMSO [4] 94% | GFP response, % of DMSO [5] 101% | vesicle binding response [6] 234% | inhibition [7] -5.64% | superoxide response (% of plate) [8] 97.9% | aptamer binding inhibition [9] 3% | response [10] -6.32% | inhibition [11] 7.03% | response [12] -0.75% | binding (% of control) [13] 104% | efflux inhibition (fraction of control) [14] -0.01 | inhibition [15] 0% | differentiation response [16] -10.5%

O=C1NC(=O)C(c2ccccc2)(c2ccccc2)N1
inactive: percent of DMSO control GFP [1] 102% | GFP response vs DMSO [2] 107% | percent response of DMSO control [3] 93.9% | GFP response vs DMSO [4] 93.3% | GFP response, % of DMSO [5] 99.6% | vesicle binding response [6] 114% and 142% | inhibition [7] 20.4% and -2.11% | superoxide response (% of plate) [8] 102% and 98.5% | aptamer binding inhibition [9] -2% and 2% | response [10] 5.51% | inhibition [11] 1.12% and -5.85% | response [12] 8.2% and -0.2% | binding (% of control) [13] 97% and 99.3% | efflux inhibition (fraction of control) [14] -0.44 and 0.29 | inhibition [15] 11% and 12% | differentiation response [16] -0.18% and -8.27%
58.7% and 60.5%: double positive events [6]

COc1ccccc1N1C(=O)C2CC(C)=C(C)CC2C1=O (stereo not drawn)
inactive: percent of DMSO control GFP [1] 103% | GFP response vs DMSO [2] 102% | percent response of DMSO control [3] 99.3% | GFP response vs DMSO [4] 85.2% | GFP response, % of DMSO [5] 104% | vesicle binding response [6] 164% | inhibition [7] 19.7% | superoxide response (% of plate) [8] 109% | aptamer binding inhibition [9] 11% | response [10] 4.23% | inhibition [11] -31.7% | response [12] 2.17% | binding (% of control) [13] 99% | efflux inhibition (fraction of control) [14] -0.06 | inhibition [15] 4% | differentiation response [16] -3.4%
63%: double positive events [6]

Cn1c(Oc2ccc3c(c2)OCO3)nc2c1c(=O)n(Cc1ccccc1)c(=O)n2C
60.5%: double positive events [6]
inactive: percent of DMSO control GFP [1] 98.7% | GFP response vs DMSO [2] 102% | percent response of DMSO control [3] 94.4% | GFP response vs DMSO [4] 104% | GFP response, % of DMSO [5] 109% | vesicle binding response [6] 189% | inhibition [7] -5.38% | superoxide response (% of plate) [8] 116% | aptamer binding inhibition [9] 8% | response [10] -26.9% | inhibition [11] 3.83% | response [12] -0.9% | binding (% of control) [13] 97.8% | efflux inhibition (fraction of control) [14] 0.04 | inhibition [15] 5% | differentiation response [16] -4.99%

COc1ccc(-c2nc(NC(C)=O)sc2-c2ccc(OC)cc2)cc1
inactive: percent of DMSO control GFP [1] 104% | GFP response vs DMSO [2] 101% | percent response of DMSO control [3] 99.7% | GFP response vs DMSO [4] 92.6% | GFP response, % of DMSO [5] 90.9% | vesicle binding response [6] 232% | inhibition [7] -2.43% | superoxide response (% of plate) [8] 104% | aptamer binding inhibition [9] 2% | response [10] -22.1% | inhibition [11] -11.5% | response [12] 0.09% | binding (% of control) [13] 102% | efflux inhibition (fraction of control) [14] -0.29 | inhibition [15] 0% | differentiation response [16] 14.4%
65.9%: double positive events [6]
